Details in all cases: primary human HUVEC with PBMC; actives raise or lower the signal
Read-out in test [1]: Monocyte Chemoattractant Protein-1 (MCP1), CCL2 (gene 6347)
Nature of the test: BSK_LPS_MCP1: BioMAP Diversity Plus: LPS Assay for Monocyte Chemoattractant Protein-1 (MCP1) Biomarker Activity (AID 2283081).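 As to AC50: secreted MCP-1 protein quantified by ELISA in culture supernatant.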 In short, it runs like this: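 ELISA read-out of MCP-1 after 24 h chemical dosing of a human umbilical vein endothelial cell/peripheral blood mononuclear cell co-culture stimulated with LPS. Gain or loss of signal fitted relative to DMSO controls.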

Test [2] is described as follows: BSK_LPS_PGE2: BioMAP Diversity Plus: LPS Assay for Prostaglandin E2 (PGE2) Biomarker Activity (AID 2283082). In short, it runs like this: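 Endpoint derived from bidirectional curve fitting versus DMSO of ELISA-measured PGE2 in LPS-stimulated human primary vascular co-culture (HUVEC with PBMC) harvested at 24 h.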
Read-out in test [3]: Macrophage colony-stimulating factor (MCSF), CSF1 (gene 1435)
Put plainly: BSK_LPS_MCSF: BioMAP Diversity Plus: LPS Assay for Macrophage colony-stimulating factor (MCSF) Biomarker Activity (AID 2283083). Put shortly: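 HUVEC + PBMC co-culture (human primary), 24 h post-dose; M-CSF by ELISA; gain/loss of signal fitted bidirectionally vs DMSO baseline.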

Read-out in test [4]: Tissue Factor, F3 (gene 2152)
Put plainly: BSK_LPS_TissueFactor: BioMAP Diversity Plus: LPS Assay for Tissue Factor Biomarker Activity (AID 2283084). In short, it runs like this: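 HUVEC/PBMC co-culture, LPS-activated; CD142 ELISA read 24 h post-dose; bidirectional curve fit vs DMSO negative control.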

Read-out in test [5]: Tumor necrosis factor (Homo sapiens) (UniProt P01375)
Nature of the test: BSK_LPS_TNFa: BioMAP Diversity Plus: LPS Assay for Tumour Necrosis Factor alpha (TNFa) Biomarker Activity (AID 2283085). Put shortly: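 Primary human vascular co-culture of HUVEC and PBMC; TNFa ELISA 24 h after treatment, analysed as increase or decrease relative to DMSO control.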

Read-out in test [6]: Vascular cell adhesion molecule 1 (VCAM1), VCAM1 (gene 7412)
Put plainly: BSK_LPS_VCAM1: BioMAP Diversity Plus: LPS Assay for Vascular cell adhesion molecule 1 (VCAM1) Biomarker Activity (AID 2283086). In short, it runs like this:
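Primary human vascular co-culture (umbilical vein endothelium plus PBMC) stimulated with LPS received chemical; 24 h later VCAM-1 was read by ELISA. Overt cytotoxicity was assessed by sulforhodamine B staining of parallel cultures at the same time point.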

Read-out in test [7]: CD38, CD38 (gene 952)
Put plainly: BSK_SAg_CD38: BioMAP Diversity Plus: SAg Assay for CD38 Biomarker Activity (AID 2283087). In short, it runs like this: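 Fluorescence ELISA of cell-surface CD38 served as the read-out, with either increase or decrease fitted against DMSO controls. Cells were a human umbilical vein endothelium plus PBMC co-culture under SEB/TSST-1 stimulation, measured 24 h after dosing.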

Read-out in test [8]: CD40, CD40 (gene 958)
Put plainly: BSK_SAg_CD40: BioMAP Diversity Plus: SAg Assay for CD40 Biomarker Activity (AID 2283088). In short, it runs like this: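 HUVEC/PBMC co-culture, 24 h post-dose; CD40 by ELISA, fluorescence intensity; bidirectional fit vs DMSO negative control.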

Read-out in test [9]: CD69, CD69 (gene 969)
Put plainly: BSK_SAg_CD69: BioMAP Diversity Plus: SAg Assay for CD69 Biomarker Activity (AID 2283089).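 As to AC50: cell surface CD69 protein quantified by ELISA with fluorescence detection.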 Put shortly:
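Primary human vascular co-culture (umbilical vein endothelium with peripheral blood mononuclear cells) exposed to test chemical for 24 h. CD69 levels quantified by fluorescence ELISA; DMSO served as negative control for bidirectional fitting.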

Read-out in test [10]: Monocyte Chemoattractant Protein-1 (MCP1), CCL2 (gene 6347)
Put plainly: BSK_SAg_MCP1: BioMAP Diversity Plus: SAg Assay for Monocyte Chemoattractant Protein-1 (MCP1) Biomarker Activity (AID 2283090). Put shortly: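 MCP-1 levels in the endothelial–PBMC SAg co-culture were quantified by ELISA at 24 h post-dosing; both increases and decreases versus DMSO scored. Cytotoxicity monitored by SRB total protein in parallel cultures.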

Several values for one entry are separate records, joined by “and”; a condition that tells them apart may be missing. Equal values may be shown once. The source holds several records for some structures; these can differ, active in one and inactive in another. Activity calls are given as the source filed them. The calls were made as follows: active = hit-call score of the fitted dose curve at least 0.9, where 1 is the maximum; inactive = score below 0.9.

As a reminder, the AC50 is the concentration giving half of the maximal activity seen.

Chain of Tumor necrosis factor (Homo sapiens) (P01375 whole entry, looked up): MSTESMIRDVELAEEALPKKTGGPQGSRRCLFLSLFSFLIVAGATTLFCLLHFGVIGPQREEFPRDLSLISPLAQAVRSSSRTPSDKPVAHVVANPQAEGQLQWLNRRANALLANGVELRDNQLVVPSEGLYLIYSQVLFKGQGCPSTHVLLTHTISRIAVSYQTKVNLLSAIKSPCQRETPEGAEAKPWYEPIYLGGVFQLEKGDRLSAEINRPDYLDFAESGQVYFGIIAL

As to `CN(C(=O)C(F)(F)C(F)(F)C(F)(F)F)[Si](C)(C)C`, the outcome in test [1], in test [2], in [3], in test [4], in [5] and in test [6] was inactive. The result in [7], in test [8], in [9] and in test [10] was inactive.

With `CCN(CC)c1ccc2c(c1)Oc1cc(N(CC)CC)ccc1C21OC(=O)c2ccccc21`, the outcome in test [1], in test [2], in test [3], in test [5], in test [7] and in test [8] was inactive. The result in test [9] and in test [10] was inactive. The AC50 in [4] was 10 µM (active).

Consider `NCC(F)(F)C(F)(F)C(F)(F)C(F)(F)C(F)(F)C(F)(F)F`, for which the AC50 in test [1] is 19.9 µM (active). Further, the result in test [1], in test [2], in test [3], in test [4], in [5] and in test [6] was inactive. Also, the result in test [7], in [8], in test [9] and in [10] was inactive.

As for `OCC(F)(F)C(F)(F)C(F)(F)C(F)(F)C(F)(F)C(F)(F)C(F)(F)C(F)(F)CO`, the result in test [1], in test [2], in [3], in test [5], in test [7] and in test [8] was inactive. Also, the outcome in [9] and in test [10] was inactive. The AC50 in test [5] was 0.399 µM (active); in test [9], 5.61 µM (active).

`O=C=NCc1cccc(CN=C=O)c1`: the result in test [1], in [2], in [3], in test [4], in test [5] and in [7] was inactive. Besides, the result in test [8], in [9] and in test [10] was inactive.

For `NC(=O)C(F)(F)C(F)(F)C(F)(F)F`, the outcome in [1], in test [2], in test [3], in test [4], in test [5] and in test [6] was inactive. For the same compound, the result in test [7], in test [8], in test [9] and in test [10] was inactive.

In the case of `O=S(=O)(O)CCC(F)(F)C(F)(F)C(F)(F)C(F)(F)C(F)(F)C(F)(F)C(F)(F)C(F)(F)F`, the outcome in [1], in test [3], in test [5], in [7], in [8] and in test [9] was inactive. Further, the outcome in [10] was inactive. The concentration at half-maximal activity (AC50) in test [2] was 30 µM (active) and 40.9 µM (active); in [3], 51.4 µM (active); in test [5], 47.1 µM (active); in test [7], 15.6 µM (active).

As for `CNS(=O)(=O)C(F)(F)C(F)(F)C(F)(F)C(F)(F)C(F)(F)C(F)(F)C(F)(F)C(F)(F)F`, the outcome in test [1], in test [2], in test [3], in test [4], in [5] and in test [7] was inactive. For the same compound, the result in test [8], in [9] and in test [10] was inactive.

Regarding `CCN(CCO)S(=O)(=O)C(F)(F)C(F)(F)C(F)(F)C(F)(F)C(F)(F)C(F)(F)C(F)(F)C(F)(F)F`, the half-maximal activity concentration (AC50) is 21.8 µM (active) in test [1]; 7.7 µM (active) in [3]; 35.9 µM (active) and 29.9 µM (active) in test [7]; 22.8 µM (active) and 46 µM (active) in test [8]; 9.85 µM (active) in test [9]; 18.8 µM (active) and 18.3 µM (active) in test [10]. Also, the outcome in [1], in test [2], in test [3], in test [5] and in test [9] was inactive.

For `C=C(C)C(=O)OCC(F)(F)C(F)(F)C(F)(F)C(F)F`, the result in test [1], in test [2], in [3], in test [4], in test [5] and in test [7] was inactive. In addition, the result in test [8], in test [9] and in test [10] was inactive. Moreover, the AC50 in test [3] is 0.646 µM (active).

On to `CCOC(C=C(C)CCC=C(C)C)OCC`, for which the AC50 was 20 µM (active) in test [1]; 33.1 µM (active) in test [3]; 30.5 µM (active) in [4]; 31.7 µM (active) in test [6]; 3.97 µM (active) in test [8]. The result in test [2], in test [5], in test [7], in [9] and in test [10] was inactive.

For `FC(F)(F)C(F)(F)C(F)(F)C(F)(F)C(F)(F)C(F)(F)CC[Si](Cl)(Cl)Cl`, in test [1], the AC50 was 0.219 µM (active). Further, the result in test [1], in test [2], in test [3], in test [5], in test [6] and in test [7] was inactive. Besides, the result in test [8], in test [9] and in test [10] was inactive.

As to `CCN(CC)c1ccc(N=Nc2ccccc2)cc1`, the AC50 in [1] was 31.9 µM (active); in test [3], 20 µM (active); in test [7], 27.5 µM (active); in test [8], 14.2 µM (active); in test [9] it was 14.3 µM (active); in [10] it was 30.2 µM (active). In addition, the result in [2], in [4] and in [5] was inactive.

Turning to `OCC(O)CC(F)(F)C(F)(F)C(F)(F)C(F)(F)C(F)(F)C(F)(F)C(F)(F)C(F)(F)F` (stereo not drawn), the outcome in [1], in test [2], in [3], in test [4], in [5] and in test [7] was inactive. Moreover, the result in [8], in test [9] and in test [10] was inactive.

`O=C(O)CCC(F)(F)C(F)(F)C(F)(F)C(F)(F)C(F)(F)C(F)(F)C(F)(F)F`: the result in test [1], in test [2], in [3], in [4], in test [5] and in test [6] was inactive. The outcome in test [7], in test [8], in [9] and in test [10] was inactive.

The record behind these values is PubChem BioAssay (EPA / NIEHS).
